The values that follow come from publication PMC5540273 (PLoS ONE, 2017).
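Also: KINOMEscan kinase panel screen.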

For one assay, the system named is WEE2. As to conditions: concentration: 1 μM, replicates: in singlicate; n = 1.
`CC(C)(C)OC(=O)NC1CCCN(c2cc(-c3ccc4c(N)n[nH]c4c3)nc(N)n2)C1` (stereo not shown) [GSK2286096]: the “%Inh” value amounted to 0%.

As for `Fc1cccc(COc2ccc(Nc3ncnc4sc(-c5ccc[nH]5)cc34)cc2Cl)c1` [GW707818], the “%Inh” value was found to be 0%.

On to `COc1cc2c(Nc3cccc(NC(=O)c4ccccc4)c3)ncnc2cc1OCCCN1CCOCC1` [GSK223810], for which the “%Inh” value is given as 40%.

With `O=C(c1ccc(-c2cc(-c3c[nH]nc3-c3ccccn3)ccn2)cc1)N1CCCC1` [GW792479], the “%Inh” value was 0%.

Regarding `Cc1ccc(C)c(NC(=O)NCCNc2ccnc(Nc3ccc(F)cc3)n2)c1` [GSK1379878], the “%Inh” value is recorded as 0%.

Take `CC(=O)Nc1n[nH]c2ncc(-c3ccccc3)cc12` [SB-548492]: the “%Inh” value came to 20%.

On to `Cl.Cn1ccc(-c2cccc(Nc3ccnc4cc(-c5nccs5)ccc34)c2)n1` [GW525701], for which the “%Inh” value is 0%.

`O=C(CCO)NCCn1ccc2ncnc(Nc3ccc(Oc4cccc(C(F)(F)F)c4)c(Cl)c3)c21`: the “%Inh” value is on record as 0%.

Turning to `O=C(Nc1n[nH]c2nc(-c3ccco3)c(Br)cc12)c1ccc(CN2CCCC2)cc1.O=C(O)[C@H](O)[C@@H](O)C(=O)O` [SB-742352], the “%Inh” value worked out at 4%.

As for `Oc1ccc2ncnc(Nc3ccc(OCc4ccccc4)cc3)c2c1` [GI262866], the “%Inh” value is recorded as 0%.

As to `NC(=O)c1sc(-n2cnc3ccccc32)cc1OCc1ccccc1F` [GSK1024306], the “%Inh” value is 0%.

Take `Fc1cccc(COc2ccc(Nc3ncnc4nn5ccccc5c34)cc2Cl)c1` [GW689066]: the “%Inh” value amounted to 0%.

On to `O=c1cc(N2CCOCC2)nc2n(Cc3cccc(Cl)c3)ccn12` [GSK2296823], for which the “%Inh” value is listed as 13%.

For the compound `O=C(Nc1ccccc1)Nc1ccc(Oc2ccc3nccn3n2)cc1`, the “%Inh” value turned out to be 13%.

`Fc1cccc(COc2ccc(Nc3ncnc4cc[nH]c34)cc2Cl)c1`: the “%Inh” value amounted to 4%.

`C[C@@H]1CCN(C(=O)CO)C[C@@H]1N(C)c1ncnc2[nH]ccc12`: the “%Inh” value turned out to be 0%.

Regarding `FC(F)(F)c1ccc(-c2nn3ncccc3c2-c2ccnc(Nc3cccc(C(F)(F)F)c3)n2)cc1` [GW828205], the “%Inh” value is recorded as 11%.

As for `CSc1nn2c(=O)cc(N3CCOCC3)nc2n1Cc1cccc(Cl)c1Cl` [GSK2347225], the “%Inh” value came out at 35%.

With `Cl.c1ccc(Cn2ccc3cc(Nc4ncnc5ccccc45)ccc32)cc1` [GW275568], the “%Inh” value is 14%.

With `CCCc1ccc(S(=O)(=O)NC2CCN(c3ccnc(Nc4ccc(OC)cc4)n3)C2)cc1` (stereo not shown) [GSK1379737], the “%Inh” value was 0%.

As for `CCn1c(-c2ccncc2)nc2cnccc21` [SB-735216], the “%Inh” value turned out to be 1%.

Take `Nc1nc(-c2ccc3c(N)n[nH]c3c2)cc(N2CCCCC2)n1` [GSK2228768]: the “%Inh” value came to 0%.

Turning to `COC(=O)c1cccc(NC(=O)NCCNc2ccnc(Nc3ccc(F)cc3)n2)c1` [GSK1379883], the “%Inh” value is reported as 16%.

With `CC(C)(C)c1ccc(-n2cnc3c(N)ncnc32)cc1` [SKF-97263], the “%Inh” value came out at 2%.

With `Cc1cc(N2CCC(NS(=O)(=O)c3ccc(F)cc3)CC2)nc(Nc2cccc(C#N)c2)n1.O=C(O)C(F)(F)F` [GSK1653537], the “%Inh” value came to 15%.

As for `CCC(CC)(CC)n1cnc2c(N)ncnc21` [SKF-97620], the “%Inh” value is 6%.

Consider `OCCOCCn1ccc2ncnc(Nc3ccc(Oc4cccc(Cl)c4)c(Cl)c3)c21`, for which the “%Inh” value is on record as 0%.

For `COc1ccc(Nc2nccc(N3CCC(NC(=O)c4cccc(NC(C)=O)c4)C3)n2)cc1` (stereo not shown) [GSK1379732], the “%Inh” value is 7%.

For the compound `Cc1ccc(O)cc1Nc1cc(C(F)(F)F)nc2ccc(-c3ccncc3)cc12` [GW630823], the “%Inh” value stood at 30%.

For the compound `Cn1ccc2ncnc(Nc3ccc(Oc4cccc(Cl)c4)c(Cl)c3)c21`, the “%Inh” value stood at 34%.

Take `Clc1cc(Nc2ncnc3cc[nH]c23)ccc1OCc1ccccn1`: the “%Inh” value amounted to 0%.

On to `O=C(NCCCN1CCCC1=O)c1cnc(NCc2cc(Cl)ccc2Cl)nc1NC1CCNCC1`, for which the “%Inh” value amounted to 0%.

In the case of `COc1ccc(Nc2nccc(N3CCC(NC(=O)Nc4ccc5c(c4)OCO5)C3)n2)cc1` (stereo not shown) [GSK1379745], the “%Inh” value stood at 14%.

As for `Fc1ccc(Nc2nccc(-c3c(-c4ccc(Cl)cc4)nn4ncccc34)n2)cc1F` [GW829058], the “%Inh” value is on record as 2%.

Turning to `C[C@H]1CC[C@@H](C(=O)Nc2ccccc2)CN1c1cc(-c2ccc3c(N)n[nH]c3c2)nc(N)n1` [GSK2283293], the “%Inh” value came out at 14%.

A further assay relates to WNK1. The following applies: concentration: 1 μM, replicates: in singlicate; n = 1.
Regarding `CC(C)(C)OC(=O)NC1CCCN(c2cc(-c3ccc4c(N)n[nH]c4c3)nc(N)n2)C1` (stereo not shown) [GSK2286096], the “%Inh” value turned out to be 6%.

In the case of `Fc1cccc(COc2ccc(Nc3ncnc4sc(-c5ccc[nH]5)cc34)cc2Cl)c1` [GW707818], the “%Inh” value is listed as 12%.

Regarding `COc1cc2c(Nc3cccc(NC(=O)c4ccccc4)c3)ncnc2cc1OCCCN1CCOCC1` [GSK223810], the “%Inh” value came to 4%.

As for `O=C(c1ccc(-c2cc(-c3c[nH]nc3-c3ccccn3)ccn2)cc1)N1CCCC1` [GW792479], the “%Inh” value amounted to 0%.

Turning to `Cc1ccc(C)c(NC(=O)NCCNc2ccnc(Nc3ccc(F)cc3)n2)c1` [GSK1379878], the “%Inh” value amounted to 0%.

For `CC(=O)Nc1n[nH]c2ncc(-c3ccccc3)cc12` [SB-548492], the “%Inh” value was determined as 0%.

As to `Cl.Cn1ccc(-c2cccc(Nc3ccnc4cc(-c5nccs5)ccc34)c2)n1` [GW525701], the “%Inh” value stood at 17%.

In the case of `O=C(CCO)NCCn1ccc2ncnc(Nc3ccc(Oc4cccc(C(F)(F)F)c4)c(Cl)c3)c21`, the “%Inh” value is reported as 0%.

As for `O=C(Nc1n[nH]c2nc(-c3ccco3)c(Br)cc12)c1ccc(CN2CCCC2)cc1.O=C(O)[C@H](O)[C@@H](O)C(=O)O` [SB-742352], the “%Inh” value worked out at 0%.

With `Oc1ccc2ncnc(Nc3ccc(OCc4ccccc4)cc3)c2c1` [GI262866], the “%Inh” value was 0%.

Consider `NC(=O)c1sc(-n2cnc3ccccc32)cc1OCc1ccccc1F` [GSK1024306], for which the “%Inh” value amounted to 3%.

Take `Fc1cccc(COc2ccc(Nc3ncnc4nn5ccccc5c34)cc2Cl)c1` [GW689066]: the “%Inh” value stood at 0%.

With `O=c1cc(N2CCOCC2)nc2n(Cc3cccc(Cl)c3)ccn12` [GSK2296823], the “%Inh” value was 5%.

On to `O=C(Nc1ccccc1)Nc1ccc(Oc2ccc3nccn3n2)cc1`, for which the “%Inh” value amounted to 0%.

Regarding `Fc1cccc(COc2ccc(Nc3ncnc4cc[nH]c34)cc2Cl)c1`, the “%Inh” value amounted to 0%.

Take `C[C@@H]1CCN(C(=O)CO)C[C@@H]1N(C)c1ncnc2[nH]ccc12`: the “%Inh” value stood at 0%.

Regarding `FC(F)(F)c1ccc(-c2nn3ncccc3c2-c2ccnc(Nc3cccc(C(F)(F)F)c3)n2)cc1` [GW828205], the “%Inh” value was 0%.

In the case of `CSc1nn2c(=O)cc(N3CCOCC3)nc2n1Cc1cccc(Cl)c1Cl` [GSK2347225], the “%Inh” value was 11%.

Take `Cl.c1ccc(Cn2ccc3cc(Nc4ncnc5ccccc45)ccc32)cc1` [GW275568]: the “%Inh” value is 5%.

Take `CCCc1ccc(S(=O)(=O)NC2CCN(c3ccnc(Nc4ccc(OC)cc4)n3)C2)cc1` (stereo not shown) [GSK1379737]: the “%Inh” value is listed as 8%.

With `CCn1c(-c2ccncc2)nc2cnccc21` [SB-735216], the “%Inh” value is 0%.

Turning to `Nc1nc(-c2ccc3c(N)n[nH]c3c2)cc(N2CCCCC2)n1` [GSK2228768], the “%Inh” value is given as 0%.

With `COC(=O)c1cccc(NC(=O)NCCNc2ccnc(Nc3ccc(F)cc3)n2)c1` [GSK1379883], the “%Inh” value is listed as 24%.

For `CC(C)(C)c1ccc(-n2cnc3c(N)ncnc32)cc1` [SKF-97263], the “%Inh” value is listed as 3%.

As for `Cc1cc(N2CCC(NS(=O)(=O)c3ccc(F)cc3)CC2)nc(Nc2cccc(C#N)c2)n1.O=C(O)C(F)(F)F` [GSK1653537], the “%Inh” value came to 6%.

Consider `CCC(CC)(CC)n1cnc2c(N)ncnc21` [SKF-97620], for which the “%Inh” value was 21%.

Take `OCCOCCn1ccc2ncnc(Nc3ccc(Oc4cccc(Cl)c4)c(Cl)c3)c21`: the “%Inh” value turned out to be 0%.

Regarding `COc1ccc(Nc2nccc(N3CCC(NC(=O)c4cccc(NC(C)=O)c4)C3)n2)cc1` (stereo not shown) [GSK1379732], the “%Inh” value is recorded as 0%.

Take `Cc1ccc(O)cc1Nc1cc(C(F)(F)F)nc2ccc(-c3ccncc3)cc12` [GW630823]: the “%Inh” value was 0%.

With `Cn1ccc2ncnc(Nc3ccc(Oc4cccc(Cl)c4)c(Cl)c3)c21`, the “%Inh” value turned out to be 0%.

As to `Clc1cc(Nc2ncnc3cc[nH]c23)ccc1OCc1ccccn1`, the “%Inh” value was 0%.

`O=C(NCCCN1CCCC1=O)c1cnc(NCc2cc(Cl)ccc2Cl)nc1NC1CCNCC1`: the “%Inh” value worked out at 0%.

Regarding `COc1ccc(Nc2nccc(N3CCC(NC(=O)Nc4ccc5c(c4)OCO5)C3)n2)cc1` (stereo not shown) [GSK1379745], the “%Inh” value is 2%.

With `Fc1ccc(Nc2nccc(-c3c(-c4ccc(Cl)cc4)nn4ncccc34)n2)cc1F` [GW829058], the “%Inh” value stood at 42%.

With `C[C@H]1CC[C@@H](C(=O)Nc2ccccc2)CN1c1cc(-c2ccc3c(N)n[nH]c3c2)nc(N)n1` [GSK2283293], the “%Inh” value turned out to be 2%.
